Inconclusive results are not listed. A call without a number means that no potency is given here. The source made the active and inactive calls. Unless noted, calls come from the whole dose curve; as a rule, active = well fitted curve in the direction sought with a large enough effect in the repeat runs; inconclusive = weak or mixed curves; inactive = no such curve, though single readings can be large; an effect the other way counts as inactive or inconclusive.
Experiments:
[1] = qHTS assay to identify small molecule agonists of the estrogen receptor alpha (ER-alpha) signaling pathway in the presence of an antagonist - cell viability counter screen (AID 1259386);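 note: cells exposed to compounds for 22 h at 37 °C before the viability read; nearly all actives have a fitted effect of over 30% in size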; note: potency is the fitted concentration of half-maximal effect
Procedure, shortened: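 ICI-182,780 at 10.0nM final accompanies the compound titration (15 concentrations, 22hr, 37C) on VM7Luc4E2 cells. The CellTiter-Fluor fluorescence readout runs in the same wells as the luciferase assay.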

[2] = target: Progesterone receptor (Homo sapiens) (UniProt P06401); test: qHTS assay to identify small molecule agonists of the progesterone receptor (PR) signaling pathway (AID 1346784; calls by dose curve; note: nearly all actives have a fitted effect of over 30% in size)
Chain of Progesterone receptor (Homo sapiens) (P06401 whole entry, looked up): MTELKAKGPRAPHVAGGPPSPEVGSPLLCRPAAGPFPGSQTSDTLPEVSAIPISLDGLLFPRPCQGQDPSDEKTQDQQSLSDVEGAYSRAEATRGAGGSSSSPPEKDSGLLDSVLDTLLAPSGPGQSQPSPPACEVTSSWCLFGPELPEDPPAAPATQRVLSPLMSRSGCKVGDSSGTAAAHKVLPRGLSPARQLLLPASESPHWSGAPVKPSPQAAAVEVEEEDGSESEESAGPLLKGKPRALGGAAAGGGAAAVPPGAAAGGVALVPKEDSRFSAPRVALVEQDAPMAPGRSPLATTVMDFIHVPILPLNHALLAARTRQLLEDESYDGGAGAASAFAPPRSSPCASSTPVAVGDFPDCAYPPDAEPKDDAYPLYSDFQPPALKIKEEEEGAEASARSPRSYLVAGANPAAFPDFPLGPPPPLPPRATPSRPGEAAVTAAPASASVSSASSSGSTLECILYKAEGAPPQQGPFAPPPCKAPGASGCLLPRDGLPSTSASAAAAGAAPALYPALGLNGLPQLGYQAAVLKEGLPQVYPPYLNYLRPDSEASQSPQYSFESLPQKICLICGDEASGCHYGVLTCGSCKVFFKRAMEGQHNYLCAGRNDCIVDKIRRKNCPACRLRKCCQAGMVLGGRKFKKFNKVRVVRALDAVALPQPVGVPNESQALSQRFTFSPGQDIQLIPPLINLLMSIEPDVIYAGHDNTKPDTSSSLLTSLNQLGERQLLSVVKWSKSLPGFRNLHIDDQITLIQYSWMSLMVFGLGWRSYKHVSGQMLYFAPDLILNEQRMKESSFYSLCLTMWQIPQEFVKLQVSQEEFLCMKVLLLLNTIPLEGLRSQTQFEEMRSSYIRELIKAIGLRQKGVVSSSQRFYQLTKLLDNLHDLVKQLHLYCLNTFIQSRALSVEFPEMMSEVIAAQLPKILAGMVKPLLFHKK
Procedure, shortened: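 Fluorescence from LiveBLAzer B/G FRET substrate cleavage (2 hr, RT) reported PR activation in PR-UAS-bla HEK 293T cells treated 16 hr at 37C/5% CO2 with compounds; medium contained 2% charcoal-stripped FBS.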

[3] = target: Progesterone receptor (Homo sapiens) (UniProt P06401); test: qHTS assay to identify small molecule antagonists of the progesterone receptor (PR) signaling pathway (AID 1346795; active = well fitted inhibition curve with a large enough effect in the signal ratio in the repeat runs, not every such curve was filed as active; the % refers to the signal ratio; note: potency is the fitted concentration of half-maximal effect)
Procedure, shortened: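 Fluorescence intensity measured 2 hr after adding beta-lactamase FRET substrate to PR-UAS-bla HEK293T cells that had been co-treated 16 hr with compound and 1 nM R5020 (final concentration) in 2% charcoal-stripped FBS.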

[4] = qHTS assay to identify small molecule antagonists of the progesterone receptor (PR) signaling pathway - cell viability counter screen (AID 1346798); note: series mostly up to about 92 µM; nearly all actives have a fitted effect of over 50% in size
Procedure, shortened: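 CellTiter-Glo luminescence; PR-UAS-bla HEK293T, 3,000 cells/well; compound + R5020, 16 hr, 37C/5% CO2; 30 min RT before read.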

[5] = qHTS assay to identify small molecule agonists of the progesterone receptor (PR) signaling pathway - cell viability counter screen (AID 1346799; calls by dose curve; note: nearly all actives have a fitted effect of over 45% in size)
Procedure, shortened: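 In parallel with the beta-lactamase readout, cytotoxicity toward PR-UAS-bla HEK293T cells was measured by CellTiter-Glo luminescence following 16 hr compound incubation in 2% charcoal-stripped FBS medium.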

[6] = qHTS assay to identify small molecule antagonists of the TGF-beta/Smad signaling pathway - cell viability counter screen (AID 1346824); note: nearly all actives have a fitted effect of over 50% in size
Procedure, shortened: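 SBE-bla HEK 293T cells, incubated overnight, then compound plus 0.25 ng/mL TGF-beta1 (stock added) for 5 hr at 37 C. Viability was read in the same wells by CellTiter-Glo luminescence after 30 min at room temperature.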

[7] = qHTS assay to identify small molecule agonists of the TGF-beta/Smad signaling pathway - cell viability counter screen (AID 1346829); note: top concentration of the series differs between compounds; nearly all actives have a fitted effect of over 45% in size
Procedure, shortened: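 Tox21 qHTS format: SBE-bla HEK 293T cells treated with DMSO-dissolved compounds for 5 hr; CellTiter-Glo luminescence after 30 min at room temperature.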

[8] = qHTS assay to identify small molecule agonists of the TGF-beta/Smad signaling pathway (AID 1346859; active = well fitted activation curve with a large enough effect in the signal ratio in the repeat runs, not every such curve was filed as active; the % refers to the signal ratio; note: series mostly up to about 77 µM)
Procedure, shortened: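 After overnight seeding, SBE-bla HEK 293T cells are dosed with compounds in DMSO and kept 5 hr at 37 C, 5% CO2. LiveBLAzer-type FRET substrate is then applied for 2 hr at room temperature.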

[9] = target: Thyrotropin-releasing hormone receptor (Homo sapiens) (UniProt P34981); test: qHTS assay to identify small molecule antagonists of the thyrotropin-releasing hormone receptor (TRHR) signaling pathway (AID 1346877; active = well fitted inhibition curve with a large enough effect in the repeat runs, not every such curve was filed as active; note: series mostly up to about 51 µM)
Chain of Thyrotropin-releasing hormone receptor (Homo sapiens) (P34981 whole entry, looked up): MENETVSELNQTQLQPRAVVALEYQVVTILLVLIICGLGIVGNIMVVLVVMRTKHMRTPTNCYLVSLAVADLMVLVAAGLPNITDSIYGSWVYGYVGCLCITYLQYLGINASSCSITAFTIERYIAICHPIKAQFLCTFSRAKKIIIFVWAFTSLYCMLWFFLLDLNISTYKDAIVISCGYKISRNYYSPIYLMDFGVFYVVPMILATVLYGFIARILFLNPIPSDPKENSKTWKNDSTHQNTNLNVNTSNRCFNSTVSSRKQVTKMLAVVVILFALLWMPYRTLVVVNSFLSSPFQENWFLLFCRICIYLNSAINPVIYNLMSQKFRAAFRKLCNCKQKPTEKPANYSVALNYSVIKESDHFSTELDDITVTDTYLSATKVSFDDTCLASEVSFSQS
Procedure, shortened: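 Screening used HEK293 cells engineered with TRHR, with a brief 5 min room-temperature compound exposure preceding addition of TRH to 1 nM. The read-out was kinetic calcium-dye fluorescence, concentration-response from 15 doses in triplicate.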

[10] = target: Thyrotropin-releasing hormone receptor (Homo sapiens) (UniProt P34981); test: qHTS assay to identify small molecule agonists of the thyrotropin-releasing hormone receptor (TRHR) signaling pathway (AID 1346891; calls by dose curve;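 note: HEK293 cells expressing TRHR with calcium dye readout; series mostly up to about 58 µM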)
Procedure, shortened: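 Compounds were tested as agonists at 15 concentrations, in triplicate, on TRHR-Hek293 cells; calcium-sensitive dye fluorescence was recorded for 3 min following addition.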

[11] = Human pregnane X receptor (PXR) small molecule agonists, qHTS cell viability counter screen (AID 1346977); note: nearly all actives have a fitted effect of over 50% in size
Procedure, shortened: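 Viability counter screen: CellTiter-Fluor signal in PXR-Luc HepG2 cells, 24hr compound exposure, 37C, 5% CO2.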

[12] = Caspase-3/7 induction in HepG2 cells by small molecules, qHTS assay (AID 1346978); note: nearly all actives have a fitted effect of over 15% in size
Procedure, shortened: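 Wild-type HepG2 cells, 2,000/well, settled 5 hr at 37 C and 5% CO2, then compound-treated for 17 hr; caspase-3/7 activity read by luminescent Caspase-Glo 3/7 after 30 min at room temperature.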

[13] = Caspase-3/7 induction in CHO-K1 cells by small molecules, qHTS cell viability counter screen (AID 1346979); note: nearly all actives have a fitted effect of over 35% in size; note: potency is the fitted concentration of half-maximal effect
Procedure, shortened: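 Viability readout by fluorescence (CellTiter-Fluor) on wild-type CHO-K1 cells exposed for 16hr at 37C and 5% CO2 to compounds delivered in DMSO; reagent incubated 1hr before reading.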

[14] = Caspase-3/7 induction in CHO-K1 cells by small molecules, qHTS assay (AID 1346980); note: nearly all actives have a fitted effect of over 15% in size
Procedure, shortened: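 Wild-type CHO-K1 cells exposed to compounds for 17hr at 37 C, 5% CO2. Caspase-3/7 activity then measured by Caspase-Glo 3/7 luminescence after 30min at room temperature.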

[15] = target: Nuclear receptor subfamily 1 group I member 2 (Homo sapiens) (UniProt O75469); test: Human pregnane X receptor (PXR) small molecule agonists, qHTS assay (AID 1346982); note: nearly all actives have a fitted effect of over 35% in size; note: potency is the fitted concentration of half-maximal effect
Chain of Nuclear receptor subfamily 1 group I member 2 (Homo sapiens) (O75469 whole entry, looked up): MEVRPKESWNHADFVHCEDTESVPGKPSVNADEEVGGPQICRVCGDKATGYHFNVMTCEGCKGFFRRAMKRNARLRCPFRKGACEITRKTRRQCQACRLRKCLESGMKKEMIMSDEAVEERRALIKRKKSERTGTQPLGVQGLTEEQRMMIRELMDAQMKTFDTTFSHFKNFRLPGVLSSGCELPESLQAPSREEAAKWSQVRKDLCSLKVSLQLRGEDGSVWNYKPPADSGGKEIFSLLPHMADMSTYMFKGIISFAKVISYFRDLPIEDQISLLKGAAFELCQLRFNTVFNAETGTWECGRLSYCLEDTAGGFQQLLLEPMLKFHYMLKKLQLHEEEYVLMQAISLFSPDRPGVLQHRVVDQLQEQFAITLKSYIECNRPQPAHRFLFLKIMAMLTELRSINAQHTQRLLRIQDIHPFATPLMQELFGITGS
Procedure, shortened: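 We seeded PXR-Luc HepG2 cells in assay medium containing 5% charcoal-stripped FBS, added compounds 5 hr later, incubated 24 hr, and read luminescence with ONE-Glo reagent.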

[16] = target: Acetylcholinesterase (Homo sapiens) (UniProt P22303); test: Acetylcholinesterase (AChE) small molecule antagonists: colormetric cell-based qHTS assay (AID 1347395; calls by dose curve; note: nearly all actives have a fitted effect of over 30% in size)
Chain of Acetylcholinesterase (Homo sapiens) (P22303 whole entry, looked up): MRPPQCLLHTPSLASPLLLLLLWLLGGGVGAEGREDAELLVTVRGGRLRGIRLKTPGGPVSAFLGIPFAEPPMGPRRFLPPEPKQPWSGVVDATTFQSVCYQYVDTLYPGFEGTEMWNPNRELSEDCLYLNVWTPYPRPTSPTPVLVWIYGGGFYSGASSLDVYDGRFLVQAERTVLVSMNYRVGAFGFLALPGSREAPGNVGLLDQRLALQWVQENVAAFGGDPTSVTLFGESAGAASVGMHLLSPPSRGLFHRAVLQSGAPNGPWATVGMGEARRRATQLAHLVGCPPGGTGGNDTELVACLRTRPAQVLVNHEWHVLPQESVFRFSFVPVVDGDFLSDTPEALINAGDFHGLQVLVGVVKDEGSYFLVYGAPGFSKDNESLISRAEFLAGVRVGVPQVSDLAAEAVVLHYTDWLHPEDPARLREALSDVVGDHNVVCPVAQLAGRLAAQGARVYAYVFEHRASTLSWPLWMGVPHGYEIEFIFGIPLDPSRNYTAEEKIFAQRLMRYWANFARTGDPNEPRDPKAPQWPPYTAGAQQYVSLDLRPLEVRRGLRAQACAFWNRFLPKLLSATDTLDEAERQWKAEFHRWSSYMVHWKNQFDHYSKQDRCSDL
Procedure, shortened: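 Homogeneous whole-cell format. SH-SY5Y cells seeded overnight, dosed with compound (30 min, 37 C, 5% CO2), then given DTNB/acetylthiocholine cocktail for 90 min at 37 C; colorimetric signal.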

[17] = Caspase-3/7 induction in HepG2 cells by small molecules, qHTS cell viability counter screen (AID 1346981); note: nearly all actives have a fitted effect of over 30% in size; note: potency is the fitted concentration of half-maximal effect
Procedure, shortened: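 Multiplexed with the caspase-3/7 assay: HepG2 cells, 16 hr compound treatment, CellTiter-Fluor viability detection by fluorescence.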

Compound	Potency [1]	Potency [2]	Potency [3]	Potency [4]	Potency [5]	Potency [6]	Potency [7]	outcome [8]	Potency [9]	Potency [10]	Potency [11]	Potency [12]	Potency [13]	Potency [14]	Potency [15]	Potency [16]	Potency [17]
Nc1cc(Cl)ccc1Cl	inactive	inactive	inactive	inactive	inactive	inactive	inactive	inactive	inactive	inactive	inactive	inactive	inactive	inactive	inactive	inactive	
Cc1nn(-c2cc(NS(C)(=O)=O)c(Cl)cc2Cl)c(=O)n1C(F)F	inactive	inactive	inactive	inactive	inactive	inactive	inactive	inactive	inactive	inactive	inactive		inactive	inactive	inactive	inactive	inactive
CCN(CC)C(=O)N[C@@H]1C=C2c3cccc4[nH]cc(c34)C[C@@H]2N(C)C1	inactive	inactive	inactive	inactive	inactive	inactive	inactive	inactive	inactive	inactive	inactive	inactive	inactive	inactive			
COc1ccc2c(c1OC)C(=O)O[C@@H]2[C@H]1c2cc3c(cc2CCN1C)OCO3	6.05 µM (active)	inactive	inactive	inactive	inactive	inactive	inactive	inactive	inactive	inactive			21.5 µM (active)	inactive	30.3 µM (active)	inactive	17.1 µM (active)
O=[N+]([O-])C(Br)Br	inactive	inactive	inactive	inactive	inactive	inactive	inactive	inactive	inactive	inactive	inactive		inactive	inactive	inactive	inactive	inactive
CC1(C)C(C=C(Cl)Cl)C1C(=O)OC(C#N)c1ccc(F)c(Oc2ccccc2)c1 (configuration not stated)	inactive	inactive	13.7 µM (active)	inactive	inactive	inactive	inactive	inactive		inactive	inactive			inactive	inactive	inactive	inactive
Clc1cc(Cl)c(-c2cc(Cl)c(Cl)cc2Cl)cc1Cl	inactive	inactive	10.2 µM (active)	inactive	inactive	inactive	inactive	inactive	inactive	inactive	inactive	inactive	inactive	inactive	inactive	inactive	
C=CC(=C)C	inactive	inactive	inactive	inactive	inactive	inactive	inactive	inactive	inactive	inactive	inactive	inactive	inactive	inactive	inactive	inactive	inactive
C=CCBr	inactive	inactive	inactive	inactive	inactive	inactive	inactive	inactive	inactive	inactive	inactive	inactive	inactive	inactive	inactive	inactive	
COc1cnc(OC)n2nc(NS(=O)(=O)c3c(OCC(F)F)cccc3C(F)(F)F)nc12	inactive	inactive	inactive	inactive	inactive	inactive	inactive	inactive	inactive	inactive		inactive	inactive	inactive	inactive	inactive	inactive
CCCCON=O	inactive	inactive	inactive	inactive	inactive	inactive	inactive	inactive		inactive	inactive	inactive	inactive	inactive	inactive	inactive	inactive
C#CCO	inactive	inactive	inactive	inactive	inactive	inactive	inactive	inactive		inactive	inactive	inactive	inactive		inactive	inactive	inactive
CCOC(=O)Cc1ccccc1	inactive	inactive	inactive	inactive	inactive	inactive	inactive	inactive	inactive	inactive		inactive	inactive	inactive	inactive	inactive	inactive
O=C(N[C@H]1N=C(c2ccccc2F)c2cccc3c2N(CC3)C1=O)c1cc2ccccc2[nH]1	inactive	inactive	inactive	inactive	inactive	inactive	inactive	inactive	inactive	inactive	inactive	inactive	inactive	inactive	18.8 µM (active)	inactive	inactive
[O-][Cl+3]([O-])([O-])O	inactive	inactive	inactive	inactive	inactive	inactive	inactive	inactive	inactive	inactive	inactive	inactive	inactive	inactive	inactive	inactive	inactive
Cc1ccc(C)c2ccccc12	inactive	inactive	inactive	inactive	inactive	inactive	inactive	inactive	inactive	inactive			inactive	inactive	inactive	inactive	inactive

Reference: PubChem BioAssay (Tox21)
